High-throughput results as filed in PubChem BioAssay.
14-3-3g Raf: modulators of 14-3-3 gamma protein binding, primary screen, biochemical, fluorescence polarization | FP, 14-3-3gamma / TMR-pS259-Raf peptide binding | inhibition, % at 40 µM | 160,000 tested, 0.19% active | AID 422, 2006; in the data active means inhibition above about 30%
Target sequence (P61981 whole entry, looked up): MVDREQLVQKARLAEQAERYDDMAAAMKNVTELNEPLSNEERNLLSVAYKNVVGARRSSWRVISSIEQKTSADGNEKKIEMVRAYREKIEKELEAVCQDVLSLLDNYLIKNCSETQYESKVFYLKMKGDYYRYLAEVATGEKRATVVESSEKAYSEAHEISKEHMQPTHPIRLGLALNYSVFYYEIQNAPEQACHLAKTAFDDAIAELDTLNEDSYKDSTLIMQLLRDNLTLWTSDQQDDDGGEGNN
Hits are given with their value; 0 = inactive; ! = repeats disagree. The sample as a whole holds a higher share of hits than the screen did.

SMILES	14-3-3g Raf
COCCNc1ncnc2ccccc12	31
O=C(Nc1cc(N=Cc2cc(Cl)ccc2O)ccc1Cl)c1ccccc1	0
Cc1ccc(NS(=O)(=O)c2ccc3oc4ccc(S(=O)(=O)Nc5ccc(C)cc5)cc4c3c2)cc1	0
COC(=O)Cn1cc(C(=O)C2CC2)c2ccccc21	50
COCCCNC(=O)CN1C(=O)c2ccccc2C1=O	0
CC(=O)c1ccc(NC(=S)Oc2cccc(C(=O)Nc3ccccc3Cl)c2)cc1	0
CCOCCOC(=O)C1=C(C)NC2=C(C(=O)CC(c3cccs3)C2)C1c1ccccc1F (stereo not drawn)	0
CCOc1cc(C(=O)Nc2ccc(C)cn2)cc(OCC)c1OCC	0
COc1ccc(-n2c(=O)c3c4c(sc3n(CC(=O)NCc3ccco3)c2=O)CCCC4)c(OC)c1	0
Cc1ccc(C)c(Nc2cc(C(=O)NCc3ccccn3)c3ccccc3n2)c1	0
CC(=O)N(C1=C(N2CCCC2)C(=O)c2ccccc2C1=O)c1cccc(C(=O)O)c1	0
O=[N+]([O-])c1cccc(C2Nc3ccc4ccccc4c3C3C=CCC32)c1 (stereo not drawn)	0
CCC(=O)N1CCc2cc(S(=O)(=O)NCCN3CCCCC3C)ccc21 (stereo not drawn)	0
CCCOc1ccc(C2NC(=O)NC(C)=C2C(=O)OC(C)C(C)(C)C)cc1 (stereo not drawn)	0
CCOC(=O)C(CC)Oc1ccc2c(C(F)(F)F)cc(=O)oc2c1 (stereo not drawn)	0
CCCCSc1nnc2c(n1)OC(CC)Nc1ccc(Br)cc1-2 (stereo not drawn)	0
O=C(NC1CCCc2ccccc21)c1cccn2c(=O)c3ccccc3nc12 (stereo not drawn)	0
COC(=O)c1ccc(C2C3=C(CCCC3=O)Nc3ccc4nc(C)ccc4c32)cc1 (stereo not drawn)	0
O=C1c2cccc3c(N4CCCCC4)ccc(c23)C(=O)N1CCCO	0
Cc1cccc(C(=O)Nc2cccc(NC(=O)c3cccc(C)c3)c2)c1	45
CN1c2ccccc2C(C)(C)C12C=Nc1c(ccc3ccccc13)O2 (stereo not drawn)	84
CS(=O)(=O)N1CCCC(C(=O)NCCCN2CCCCCC2)C1 (stereo not drawn)	0
O=C1OC(c2ccc(F)cc2)c2ccccc21 (stereo not drawn)	0
O=C(Cn1cc2c(n1)CCCC2)NCc1cccs1	0
NC(=O)c1c(NC(=O)c2ccccc2Cl)sc2c1CCCC2	0
SMILES	14-3-3g Raf
O=C(O)C1C2CCC(C2)C1C(=O)N1CCN(c2ccccc2F)CC1 (stereo not drawn)	43
Cc1ccc(-n2c(=O)[nH]cc(C(=O)Nc3ccc4c(c3)OCCO4)c2=O)cc1C	37
CN(c1ccc(C(=O)NCc2ccccc2)cc1)S(=O)(=O)c1ccccc1	0
Cc1nnc(C)n1N1C(=O)c2cccc3cccc(c23)C1=O	0
CCCSc1nnc2c(n1)OC(c1cccs1)Nc1ccc(Br)cc1-2 (stereo not drawn)	0
CCNc1c2c3c(cccc3n(C)c1=O)C(=O)c1ccccc1-2	54
COC(=O)c1ccc(-n2nnnc2SCc2c(C)cc(C)cc2C)cc1	0
Cc1ccc(CNC(=O)c2ccc(N(C)S(=O)(=O)c3ccccc3)cc2)cc1	53
Cc1ccc2cc3cc(C(=O)NC4CCN(Cc5ccccc5)CC4)oc3nc2c1	0
CCC(C)NC(=O)c1c(Cl)nc(C)c(Cl)c1C (stereo not drawn)	0
Cc1cc(OCC(=O)Nc2ccc(Br)cn2)cc(C)c1Cl	0
CCOc1ccc(C2NC(=O)NC(C)=C2C(=O)Nc2ccc(F)cc2)cc1 (stereo not drawn)	0
C=CCSc1nnc2c(n1)OC(c1ccc(O)c(Br)c1)Nc1ccccc1-2 (stereo not drawn)	0
COCCNc1ncnc2ccc(Br)cc12	0
O=C(CN1CCN(Cc2ccc(F)cc2)C1=O)NCc1ccccc1Cl	0
O=C1CN(C(=O)c2ccccc2I)C(c2ccc(F)cc2)c2cc(F)ccc2N1 (stereo not drawn)	0
COC(=O)C(C(=O)OC)c1cc(Br)c2noc3c2c1C(=O)c1ccccc1-3	0
O=C(Cn1cc2c(n1)CCCC2)NCc1ccccn1	67
CCCC(=O)c1cn(CC(=O)OC)c2ccccc12	0
COc1cccc(C(=O)CC(=O)C(=O)Nc2cc(C)ccc2OC)c1	0
CCOc1ccc(N(CC)C(=O)c2cc3cc4ccc(OC)cc4nc3o2)cc1	0
Cc1c(NC(=O)c2ccccc2)cc(S(=O)(=O)c2ccc(Cl)cc2)c(O)c1C	0
COc1ccc(-c2nc(CSCC(=O)N3CCC(C(N)=O)CC3)c(C)o2)cc1OC	0
COc1cc(C=Nc2ccc(N(C)C(C)=O)cc2)ccc1OC(C)=O	0
O=C(NCCC1=CCCCC1)C1CCC(CNS(=O)(=O)c2ccc(F)cc2)CC1 (stereo not drawn)	0
